Common to all, as to assay: NCI-60 one-dose screen, 48 h (100 = growth as untreated, 0 = no growth, -100 = all killed)
What all share (conditions): 10 µM unless noted

Assay [1] relates to DU-145 prostate.
The test system of assay [2] is K-562 leukemia.
Assay [3] relates to MALME-3M melanoma.
For assay [4], the system named is MDA-MB-231 breast.
In assay [5] the test system is RXF 393 renal.
Assay [6] concerns SF-268 CNS.
The test system of assay [7] is SF-295 CNS.
Assay [8] concerns SF-539 CNS.
Assay [9] relates to UACC-257 melanoma.
Assay [10] relates to M14 melanoma.
The test system of assay [11] is HCT-15 colon.
Assay [12] concerns HT29 colon.
The subject of assay [13] is SNB-75 CNS.
For assay [14], the system named is SNB-19 CNS.
Assay [15] concerns U251 CNS.
Assay [16] has as its system SK-MEL-5 melanoma.
Assay [17] relates to UACC-62 melanoma.
The subject of assay [18] is LOX IMVI melanoma.
The test system of assay [19] is SK-MEL-28 melanoma.

Each structure is given as a SMILES string. The panel holds about 83,000 compounds, 20% with a hit somewhere; the sample as a whole holds those more often.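 Assay: single dose, 48 h. Readout: percent growth (0 = no net growth; negative = cell death). Active: <10.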 Unmarked numbers belong to inactive results. The source made the active and inactive calls.

For `Cc1cc(N2CCCCCC2)nc(N2CCN(CC(=O)Nc3ccc4c(ccn4Cc4ccccc4)c3)CC2)n1`, the growth was 70.7% in [1]; 12.1% in assay [2]; 50.9% in assay [3]; 54.6% in assay [4]; 6.02% (active) in [5]; 71.2% in assay [6]. Besides, the growth is 20.4% in [7]; 55.7% in [8]; 61.3% in assay [9]; 15.6% in [10]; 30.8% in assay [11]; 6.45% (active) in assay [12]. Moreover, the growth was 69.6% in assay [13]; 67.3% in assay [14]; 39.2% in [15]; 46.9% in assay [16]; 49.2% in assay [17]; 44.1% in assay [18]. In assay [19], the growth was 51.8%.
For `Cn1c(=O)c(C#N)c(-c2ccco2)n2c(S(=O)(=O)Cc3ccccc3)nnc12`, the growth in [1] is 77%; in assay [2] it was 100%; in assay [3], 63.6%; in [4] it was 126%; in assay [5] it was 91%; in assay [6], 104%. Moreover, the growth in assay [7] is 112%; in assay [8], 101%; in [9], 8.93% (active); in assay [10], 57.6%; in assay [11] it was 78.3%; in assay [12], 92.5%. Also, the growth is 97.8% in assay [13]; 115% in [14]; 82.8% in [15]; 90.1% in assay [16]; 75.5% in assay [17]; 92.3% in assay [18]. Further, the growth in assay [19] was 99.1%.
In the case of `COc1c(C(C)=O)c(OCCCCOc2c(C(C)=O)c(OC)c3ccoc3c2OC)c(OC)c2occc12`, the growth in assay [1] is 116%; in [2] it was 54.3%; in [3], 48.8%; in assay [4], 82.7%; in assay [5], 80.7%; in assay [6], 84.3%. Also, the growth is 19.7% in assay [7]; 105% in assay [8]; 73.3% in assay [9]; 99.3% in assay [10]; 78.8% in assay [11]; 65.9% in assay [12]. Moreover, the growth in [13] is 107%; in assay [14], 80%; in [15], 79.9%; in assay [16], 51.3%; in [17], 55.8%; in assay [18], 74.5%. In addition, the growth in assay [19] is 96.3%.
Regarding `CS(=O)(=O)c1cccnn1`, the growth in assay [1] was 97.6%; in [2], 84.3%; in assay [3] it was 88.8%; in assay [4], 102%; in assay [5], 102%; in assay [6], 98.8%. Further, the growth in assay [7] is 112%; in [8], 82%; in [9], 108%; in assay [10], 103%; in assay [11], 108%; in [12], 89.7%. In addition, the growth in assay [13] was 48.9%; in assay [14] it was 102%; in assay [15] it was 92.9%; in assay [16], 92.9%; in assay [17], 90.7%; in assay [18], 85.2%. Moreover, the growth in assay [19] is 117%.
On to `C=C(CC(=O)OC)C(C)=O`, for which the growth was 107% in [1]; 106% in assay [2]; 128% in [3]; 94.8% in assay [4]; 112% in [5]; 106% in assay [6]. Besides, the growth was 106% in assay [7]; 120% in [8]; 118% in [9]; 119% in [10]; 117% in assay [11]; 119% in assay [12]. In addition, the growth in [13] is 110%; in [14], 103%; in assay [15], 116%; in assay [16], 107%; in [17], 95.4%; in [19], 118%.
With `CC1(C)OC2[C@@H](CNC(=O)NC(=O)NC(=O)CI)O[C@@H](n3cnc4c(NC(=O)Nc5ccccc5)ncnc43)[C@H]2O1` (stereo not given in full), the growth in assay [1] is 105%; in assay [2], 4.48% (active); in [3], -61.1% (active); in assay [4], 58.4%; in assay [5] it was 54.9%; in [6], 73.4%. Besides, the growth was 84.6% in [7]; 27.2% in assay [8]; 94.7% in [9]; 69.4% in [10]; 17.2% in assay [11]; 9.35% (active) in assay [12]. In addition, the growth was 80.5% in [13]; 94.6% in assay [14]; 95.5% in assay [15]; 103% in [16]; 93.8% in [17]; -79.4% (active) in assay [18]. In addition, the growth in assay [19] was 97.8%.
Take `CCOC(=O)C(C(C)=O)c1nc2sc3cc(Cl)c(Cl)cc3n2c(=O)c1C#N` (stereo not given): the growth is 109% in assay [1]; 92% in [2]; 95.5% in assay [3]; 87.2% in assay [4]; 179% in [5]; 103% in assay [6]. Further, the growth was 103% in assay [7]; 86.2% in [8]; 118% in assay [9]; 104% in assay [10]; 109% in assay [11]; 107% in [12]. Also, the growth in assay [13] is 73%; in [14], 93%; in [15], 111%; in assay [16], 74.3%; in [17] it was 85.8%; in assay [19] it was 125%.
Take `CC(=O)O.CC(=O)O.O.[Fe]`: the growth in [1] is 105%; in [2] it was 139%; in assay [3] it was 91.5%; in [4], 99.2%; in assay [5] it was 110%; in [6], 95.1%. The growth is 127% in assay [7]; 103% in assay [8]; 103% in [9]; 106% in assay [10]; 111% in assay [11]; 98.7% in [12]. Also, the growth is 114% in assay [13]; 98.2% in assay [14]; 107% in assay [15]; 107% in [16]; 93.7% in [17]; 100% in [18]. In assay [19], the growth was 112%.

For the origin of these results see PubChem BioAssay (NCI).
